Values joined by “and” are separate entries in the source; they are usually repeats but may differ in a detail not shown here. Equal values may be shown once. Records with an inconclusive call do not appear. Values without a mark were called inactive. Active and inactive are the calls of the source. The call rests on the fitted dose curve; in most records, active means well fitted cell-killing curve with a large enough effect in the repeat runs; inconclusive means weak or mixed curves; inactive means flat fitted curve, though single readings scatter.
experiment: qHTS RealTime-Glo MT Cell Viability Assay in HepG2 cells - 16 hour (AID 1224885); settings: RealTime-Glo luminescence; series mostly up to 76.8 µM; activity change, negative = cytotoxic: at the top concentration; further: nearly all actives have a fitted effect of over 50% in size
Source text: U.S. Tox21 Program National Center for Advancing Translational Sciences [NCATS] NIH Chemical Genomics Center [NCGC] U.S. Environmental Protection Agency [EPA] National Institutes of Environmental Health Sciences [NIEHS] National Toxicology Program [NTP] U.S. Food and Drug Administration [FDA] Tox21 Assay Overview: Measure of cell viability is critical in the cell-base assay. Analysis of cell viability is necessary for the characterization of cell responses to cytotoxic drugs and environmental stress. A RealTime-Glo MT Cell Viability Assay to monitor cell viability in real time of continues cell culture during 40 hours of compound treatment was used to screen Tox21 10K library compounds in HepG2 cells. The RealTime-Glo MT Cell Viability Assay is a nonlytic, homogeneous, bioluminescent method to measure cell viability in real time using a simple, plate-based method. The assay involves adding NanoLuc luciferase and a cell-permeant prosubstrate to cells in culture. Viable cells reduce the proprietary prosubstrate to generate a substrate for NanoLuc luciferase. This substrate diffuses from cells into the surrounding culture medium, where it is rapidly used by the NanoLuc Enzyme to produce a luminescent signal. The signal correlates with the number of viable cells, making the assay well suited for cytotoxicity studies.
Tox21 Assay Protocol Summary: The mixture of HepG2 cell suspension and reagents were dispensed at 600cells/6 ul/well in 1536-well tissue culture treated black solid bottom plates using a Multidrop dispenser. After the assay plates were incubated at a 37 C/5% CO2 incubator for 5 hours, 23 nL of compounds dissolved in DMSO, positive and negative controls was transferred to the assay plate by a pintool work station. The plates were incubated at 37 C for 40 hours. The luminescence intensity were measured at 0h, 8h, 16h, 24h, 32h and 40h time points using ViewLux plate reader during compound treatment.
On the % scale 0 is the no-effect control and ±100 the full control effect; potency means the concentration at half of the fitted maximal effect.

SMILES | Potency | activity change, negative = cytotoxic
C[C@@H]1C[C@@H]([C@H](O)CC2CC(=O)NC(=O)C2)C(=O)[C@@H](C)C1 | inactive | –
CCCCOC(=O)CCC(=O)OCCCC | – | 1.52%
OCCCl | – | 1.96%
COP(=O)(OC)OC(Br)C(Cl)(Cl)Br (stereo not given) | inactive | –
O=C(NCNC(=O)NC1C(=O)NC(=O)N1CO)NC1C(=O)NC(=O)N1CO (stereo not given) | – | -0.332%
CN1C(=O)CN=C(c2ccccc2)c2cc([N+](=O)[O-])ccc21 | – | 0.0268% [at 35.3 µM]
CCCCC1C(=O)NC(=O)N(C2CCCCC2)C1=O (stereo not given) | – | 3.04% [at 35.3 µM]
CC(C)(C)NCC(O)c1ccccc1Cl (stereo not given) | – | 1.94% [at 35.3 µM]
C[N+](C)(C)CCOC(=O)C(O)(c1ccccc1)c1ccccc1 | – | 1.52% [at 35.3 µM]
O=[N+]([O-])c1cc(Cl)c(Cl)cc1Cl | – | -0.833%
CCOP(=O)(O)C(N)=O | – | 0.289%
Nc1cc(Cl)cc(C(=O)O)c1Cl | inactive | –
CCCCCCCCCCCCCCCl | – | 0.381%
C1CS1 | – | 2.6%
CC(=O)OC(c1ccccc1)C(Cl)(Cl)Cl (stereo not given) | – | -7.26%
Nc1c(Br)cc(Br)c2c1C(=O)c1ccccc1C2=O | – | -7.09% [at 15.8 µM]
CCC(C)(C)O | – | -1.04%
CC(C)[C@@H](C(=O)O[C@@H](C#N)c1cccc(Oc2ccccc2)c1)c1ccc(Cl)cc1 | – | -15.3%
NCCc1cc(O)c(O)cc1O | – | -14.6% [at 35.3 µM]
[Cl-].[Cl-].[Hg+2] | 48.8 µM (active) and 3.89 µM (active) | –

SMILES | Potency | activity change, negative = cytotoxic
O=S(=O)(c1ccccc1)c1ccccc1 | – | -1.05%
O=C(O)C(Cl)(Cl)Br | – | 2.02%
C#C[C@]1(O)CC[C@H]2[C@@H]3CCC4=CC(=O)CCC4=C3C=C[C@@]21CC | – | -23% [at 35.3 µM]
CCCN(CCC)c1c([N+](=O)[O-])cc(C(C)C)cc1[N+](=O)[O-] | inactive | –
CCCC[N+](CCCC)(CCCC)CCCC | – | 1.39%
C[N+](C)(C)CC1CO1 (stereo not given) | – | 4.01%
C=CC(=O)NC(C)(C)CC(C)=O | – | 3.44%
C[Si](Cn1cncn1)(c1ccc(F)cc1)c1ccc(F)cc1 | – | -19.9%
N#CC1(N=NC2(C#N)CCCCC2)CCCCC1 | – | -2.06%
N#CC(C#N)=Cc1ccc(O)c(O)c1 | – | -1.05% [at 35.3 µM]
CCOP(=S)(S)OCC | – | 0.315%
O=C(CCl)CCl | inactive | –
CON(C)C(=O)Nc1ccc(Cl)cc1 | – | -0.921%
C#CC(O)(C=CCl)CC (stereo not given) | – | 1.41% [at 35.3 µM]
COC1CC(=C(c2cccs2)c2cccs2)C[N+](C)(C)C1 (stereo not given) | – | 0.565% [at 35.3 µM]
CCC1(C2=NCCN2)Cc2ccccc2O1 (stereo not given) | – | 4.48% [at 35.3 µM]
CCCCCCCCn1sccc1=O | 43.7 µM (active) and 16.2 µM (active) | –
CC(Cc1ccccc1)NCc1ccccc1Cl (stereo not given) | – | 0.212% [at 35.3 µM]
CC(C)CCCCCCCOC(=O)c1ccccc1C(=O)OCCCCCCCC(C)C | – | 11.9%
NNCCO | – | 1.09%

Reference: PubChem BioAssay (Tox21)
